Read-out in test [1]: Cytochrome P450 (CYP1A1), CYP1A1 (gene 1543)
Description: LTEA_HepaRG_CYP1A1: Life Technologies and Expression Analysis (LTEA) Assay for Cytochrome P450 (CYP1A1) using HepaRG (AID 2283454). The note with it: mRNA level, 48 h; actives raise or lower the signal. The essentials:
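Differentiated human HepaRG cells, after 48 h plating, exposed in duplicate for 48 h in serum-free induction medium to 8 half-log concentrations up to 100 uM in 0.5% DMSO. CYP1A1 mRNA by qRT-PCR, normalized to ACTB/GAPDH/POLR2A; bidirectional fit versus DMSO.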

Read-out in test [2]: CFLAR gene, CFLAR (gene 8837)
Description: LTEA_HepaRG_CFLAR: Life Technologies and Expression Analysis (LTEA) Assay for CFLAR gene using HepaRG (AID 2283455). As to conditions: mRNA level, 48 h; actives raise or lower the signal. The essentials: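 HepaRG, 48 h exposure, 8-pt conc-response (100 uM top, half-log), 0.5% DMSO vehicle, duplicates. CFLAR expression by qRT-PCR; ACTB/GAPDH/POLR2A normalization; gain or loss fit vs DMSO baseline.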

Read-out in test [3]: Forkhead box O1 (FOXO1), FOXO1 (gene 2308)
Description: LTEA_HepaRG_FOXO1: Life Technologies and Expression Analysis (LTEA) Assay for Forkhead box O1 (FOXO1) using HepaRG (AID 2283456). The note with it: mRNA level, 48 h; actives raise or lower the signal. Summed up: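 Readout is FOXO1 transcript level by multiplexed qRT-PCR against three housekeeping genes, curve-fitted in both directions relative to 0.5% DMSO vehicle. Human HepaRG cultures received chemicals for 48 h, up to 100 uM in half-log steps.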

Read-out in test [4]: growth arrest and DNA damage 45 (GADD45A), GADD45A (gene 1647)
Description: LTEA_HepaRG_GADD45A: Life Technologies and Expression Analysis (LTEA) Assay for growth arrest and DNA damage 45 (GADD45A) using HepaRG (AID 2283458). As to conditions: mRNA level, 48 h; actives raise or lower the signal. Summed up: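 Differentiated HepaRG cells were exposed in duplicate for 48 h in serum-free induction medium to 8-point half-log concentrations up to 100 uM in 0.5% DMSO. GADD45A mRNA was measured by TaqMan qRT-PCR, normalized to ACTB, GAPDH and POLR2A, with bidirectional fitting versus DMSO.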

Read-out in test [5]: Forkhead box O3 (FOXO3), FOXO3 (gene 2309)
Description: LTEA_HepaRG_FOXO3: Life Technologies and Expression Analysis (LTEA) Assay for Forkhead box O3 (FOXO3) using HepaRG (AID 2283459). The note with it: mRNA level, 48 h; actives raise or lower the signal. The essentials: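 HepaRG, 48 h post-dose; 8 conc., half-log from 100 uM, 0.5% DMSO, duplicates; serum-free induction medium. Readout: FOXO3 mRNA, TaqMan qRT-PCR, housekeeping-normalized. Bidirectional curve fit vs DMSO baseline.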

Read-out in test [6]: growth arrest and DNA damage 45 (GADD45B), GADD45B (gene 4616)
Description: LTEA_HepaRG_GADD45B: Life Technologies and Expression Analysis (LTEA) Assay for growth arrest and DNA damage 45 (GADD45B) using HepaRG (AID 2283461). As to conditions: mRNA level, 48 h; actives raise or lower the signal. The essentials:
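Differentiated human HepaRG cells in serum-free induction medium exposed 48 h in duplicate to eight concentrations, top 100 uM, half-log steps, 0.5% DMSO. GADD45B mRNA by TaqMan qRT-PCR, normalized to ACTB, GAPDH, POLR2A; bidirectional fit versus DMSO.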

Read-out in test [7]: ABC Transporter (ABCC3), ABCC3 (gene 8714)
Description: LTEA_HepaRG_ABCC3: Life Technologies and Expression Analysis (LTEA) Assay for ABC Transporter (ABCC3) using HepaRG (AID 2283462). The note with it: mRNA level, 48 h; actives raise or lower the signal. The essentials:
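Differentiated human HepaRG cells exposed 48 h in serum-free induction medium, 0.5% DMSO vehicle, 8-point half-log series to 100 uM in duplicate. ABCC3 mRNA by qRT-PCR, normalised to ACTB, GAPDH, POLR2A; bidirectional fit vs DMSO.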

Read-out in test [8]: ABC Transporter (ABCB11), ABCB11 (gene 8647)
Description: LTEA_HepaRG_ABCB11: Life Technologies and Expression Analysis (LTEA) Assay for ABC Transporter (ABCB11) using HepaRG (AID 2283463). The note with it: mRNA level, 48 h; actives raise or lower the signal. The essentials:
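ABCB11 transcript levels are read by Fluidigm TaqMan qRT-PCR after 48 h chemical treatment of human HepaRG cells. Concentrations span 100 uM downward in half-log steps with 0.5% DMSO; gain or loss is fitted against DMSO controls.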

Read-out in test [9]: ABC Transporter (ABCC2), ABCC2 (gene 1244)
Description: LTEA_HepaRG_ABCC2: Life Technologies and Expression Analysis (LTEA) Assay for ABC Transporter (ABCC2) using HepaRG (AID 2283464). The note with it: mRNA level, 48 h; actives raise or lower the signal. Summed up:
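Differentiated HepaRG cells in serum-free induction medium exposed 48 h to eight half-log concentrations up to 100 uM, 0.5% DMSO, in duplicate. ABCC2 mRNA measured by qRT-PCR (TaqMan, Fluidigm), normalized to ACTB, GAPDH and POLR2A. Fitted in both directions against DMSO.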

Read-out in test [10]: Broad substrate specificity ATP-binding cassette transporter ABCG2 (Homo sapiens) (UniProt Q9UNQ0)
Description: LTEA_HepaRG_ABCG2: Life Technologies and Expression Analysis (LTEA) Assay for ABC Transporter (ABCG2) using HepaRG (AID 2283465). The note with it: mRNA level, 48 h; actives raise or lower the signal. The essentials: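 Read-out is ABCG2 mRNA induction or loss quantified by qRT-PCR after 48 h chemical treatment of human HepaRG cells, normalized to three housekeeping genes. Concentrations reached 100 uM top in half-log steps; fitting was bidirectional against 0.5% DMSO.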

Read-out in test [11]: ATP-citrate lyase (ACLY), ACLY (gene 47)
Description: LTEA_HepaRG_ACLY: Life Technologies and Expression Analysis (LTEA) Assay for ATP-citrate lyase (ACLY) using HepaRG (AID 2283466). As to conditions: mRNA level, 48 h; actives raise or lower the signal. The essentials: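 HepaRG, 48 h exposure, 8-pt half-log dilutions (top 100 uM), 0.5% DMSO. Readout: ACLY mRNA, TaqMan qRT-PCR, housekeeping-normalized (ACTB/GAPDH/POLR2A). Bidirectional curve fit vs DMSO.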

Read-out in test [12]: Alkaline Phosphatase, Placental (ALPP) gene, ALPP (gene 250)
Description: LTEA_HepaRG_ALPP: Life Technologies and Expression Analysis (LTEA) Assay for Alkaline Phosphatase, Placental (ALPP) gene using HepaRG (AID 2283468). As to conditions: mRNA level, 48 h; actives raise or lower the signal. Summed up:
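HepaRG cells plated 48 h, then exposed in duplicate for 48 h in serum-free induction medium to 8-point half-log series from 100 uM in 0.5% DMSO. ALPP mRNA by TaqMan qRT-PCR, normalized to ACTB/GAPDH/POLR2A; bidirectional fit versus DMSO.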

Read-out in test [13]: Bcl-2 (BAD) gene, BAD (gene 572)
Description: LTEA_HepaRG_BAD: Life Technologies and Expression Analysis (LTEA) Assay for Bcl-2 (BAD) gene using HepaRG (AID 2283469). The note with it: mRNA level, 48 h; actives raise or lower the signal. Summed up:
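BAD transcript change, measured by qRT-PCR against three housekeeping genes and fitted in both directions relative to 0.5% DMSO, after 48 h chemical treatment of human HepaRG liver cells at concentrations up to 100 uM.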

Read-out in test [14]: Alpha-fetoprotein (AFP) gene, AFP (gene 174)
Description: LTEA_HepaRG_AFP: Life Technologies and Expression Analysis (LTEA) Assay for Alpha-fetoprotein (AFP) gene using HepaRG (AID 2283472). The note with it: mRNA level, 48 h; actives raise or lower the signal. The essentials: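 Human HepaRG cells plated 48 h, then switched to serum-free induction medium and exposed in duplicate for 48 h to 8-point half-log series from 100 uM in 0.5% DMSO. AFP mRNA by qRT-PCR, normalized to ACTB, GAPDH, POLR2A; bidirectional fit versus DMSO.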

Read-out in test [15]: ABC Transporter (ABCB1), ABCB1 (gene 5243)
Description: LTEA_HepaRG_ABCB1: Life Technologies and Expression Analysis (LTEA) Assay for ABC Transporter (ABCB1) using HepaRG (AID 2283460). The note with it: mRNA level, 48 h; actives raise or lower the signal. Summed up:
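Expression of ABCB1 was quantified by qRT-PCR against three housekeeping genes after human HepaRG cultures received test chemicals for 48 hours. Concentrations spanned eight half-log steps topping at 100 uM in 0.5% DMSO; gain or loss of signal was fitted relative to vehicle.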

Read-out in test [16]: Bcl-2 (BAX) gene, BAX (gene 581)
Description: LTEA_HepaRG_BAX: Life Technologies and Expression Analysis (LTEA) Assay for Bcl-2 (BAX) gene using HepaRG (AID 2283470). As to conditions: mRNA level, 48 h; actives raise or lower the signal. The essentials: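 Differentiated human HepaRG cells, plated 48 h then switched to serum-free induction medium, were exposed 48 h to 8 half-log concentrations up to 100 uM in 0.5% DMSO; BAX mRNA measured by qRT-PCR, normalized to ACTB, GAPDH, POLR2A.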

Read-out in test [17]: Peroxisomal acyl-coenzyme A oxidase 1 (ACOX1) gene, ACOX1 (gene 51)
Description: LTEA_HepaRG_ACOX1: Life Technologies and Expression Analysis (LTEA) Assay for Peroxisomal acyl-coenzyme A oxidase 1 (ACOX1) gene using HepaRG (AID 2283467). As to conditions: mRNA level, 48 h; actives raise or lower the signal. The essentials: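 Measured by qRT-PCR against three housekeeping genes: ACOX1 transcript change in human HepaRG cells after 48 h dosing. Concentrations ran up to 100 uM in half-log steps. Curves were fitted bidirectionally relative to 0.5% DMSO.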

Read-out in test [18]: adenosine kinase (ADK) gene, ADK (gene 132)
Description: LTEA_HepaRG_ADK: Life Technologies and Expression Analysis (LTEA) Assay for adenosine kinase (ADK) gene using HepaRG (AID 2283471). The note with it: mRNA level, 48 h; actives raise or lower the signal. The essentials: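 ADK expression quantified by qRT-PCR, normalised to three housekeeping genes, after 48 h exposure of HepaRG cells to eight concentrations (top 100 uM, half-log steps, duplicate, 0.5% DMSO). Up- or down-regulation fitted relative to vehicle.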

Test [19] in a line: CEETOX_H295R_TESTO: CeeTox H295R High-throughput Steroidogenesis Assay for Testosterone (TESTO) (AID 2283457). As to conditions: actives raise or lower the signal. Summed up:
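H295R adrenal cells, passage ≤10, exposed to chemicals for 48 h. Testosterone in medium measured by MTBE extraction and HPLC-MS/MS against a 7-point standard curve. Bidirectional fit versus DMSO; MTT viability checked in the same wells.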

The source made the active and inactive calls. Rule for the calls: active = hit-call score of the fitted dose curve at least 0.9, where 1 is the maximum; inactive = score below 0.9.

Chain of Broad substrate specificity ATP-binding cassette transporter ABCG2 (Homo sapiens) (Q9UNQ0 whole entry, looked up): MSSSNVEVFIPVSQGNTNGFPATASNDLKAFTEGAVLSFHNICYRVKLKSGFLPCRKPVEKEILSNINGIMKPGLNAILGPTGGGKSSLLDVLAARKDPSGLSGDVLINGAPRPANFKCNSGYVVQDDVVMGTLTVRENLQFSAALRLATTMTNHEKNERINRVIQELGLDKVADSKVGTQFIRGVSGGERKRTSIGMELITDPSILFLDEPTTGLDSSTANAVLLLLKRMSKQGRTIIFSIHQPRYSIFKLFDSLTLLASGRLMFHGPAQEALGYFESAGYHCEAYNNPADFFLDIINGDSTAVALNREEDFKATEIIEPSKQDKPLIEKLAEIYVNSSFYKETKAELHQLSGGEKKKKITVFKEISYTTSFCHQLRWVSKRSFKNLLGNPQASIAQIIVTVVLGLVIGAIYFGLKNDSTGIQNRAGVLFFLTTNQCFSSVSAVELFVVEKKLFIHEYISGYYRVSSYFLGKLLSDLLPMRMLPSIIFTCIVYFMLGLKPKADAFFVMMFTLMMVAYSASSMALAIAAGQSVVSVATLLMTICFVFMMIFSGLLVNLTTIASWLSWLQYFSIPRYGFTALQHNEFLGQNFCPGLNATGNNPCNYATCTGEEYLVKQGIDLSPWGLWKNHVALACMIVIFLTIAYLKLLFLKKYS

A word on the AC50: it is the concentration at which the activity in the assay is half-maximal. Turning to `CCCCC(CC)COC(=O)c1ccc(C(=O)OCC(CC)CCCC)c(C(=O)OCC(CC)CCCC)c1` (centres undefined), the half-maximal activity concentration (AC50) in [1] is 50 µM (active). Moreover, the compound was called inactive in test [2], in [3], in test [4], in [5], in [6] and in test [7]. Further, the call in [8], in [9], in test [10], in [11], in test [12] and in test [13] was inactive. Further, the call in test [14] was inactive.
For the compound `Oc1ccc2ccc3cccc4ccc1c2c34`, the AC50 in [1] is 27.5 µM (active); in [10], 11.9 µM (active). Also, the result in test [2], in test [3], in [4], in test [5], in test [15] and in test [6] was inactive. The call in test [7], in test [8], in [9], in [11], in test [12] and in test [13] was inactive. Further, the compound was classed as inactive in test [16] and in [14].
As to `CC(C)(C)OOC(=O)c1ccccc1`, the half-maximal activity concentration (AC50) in test [1] was 83.2 µM (active). For the same compound, the outcome in test [2], in [3], in [4], in test [5], in [15] and in test [7] was inactive. In addition, the result in test [8], in test [9], in test [10], in [11], in [12] and in test [13] was inactive. In addition, in test [14], the result was inactive.
As for `Cc1ccc(N)cc1`, the call in [1], in test [2], in [3], in test [4], in test [5] and in test [7] was inactive. Further, the call in [8], in test [9], in test [10], in test [11], in test [17] and in test [12] was inactive. The compound was called inactive in test [13], in test [18] and in [14].
Consider `Clc1ccccc1Cl`, for which the outcome in [1], in test [2], in test [3], in test [4], in test [5] and in test [6] was inactive. Further, the call in test [7], in test [8], in test [9], in test [10], in [11] and in test [12] was inactive. For the same compound, the compound was classed as inactive in test [13], in test [16] and in test [14].
With `CC(C)N(Cc1ccccc1)C(=O)C(C)(C)C`, the half-maximal activity concentration (AC50) in test [1] and in test [9] was 50 µM (active) in each case. Besides, the compound was classed as inactive in test [3], in test [19], in test [4], in test [5], in [7] and in [8]. The result in test [10], in [11], in test [12], in test [13], in test [16] and in [18] was inactive. For the same compound, the result in test [14] was inactive.
